Laboratory results as given in PubChem BioAssay.
“And” between values parts separate entries of the source, which are not always exact repeats. Equal values may be shown once. For some assays here: Potency and affinity values are given separately. More than one record can exist for a structure, and the calls need not agree. The source made the active and inactive calls. Unless noted, how the calls were made is not given here.

What was measured:
[1] = antimalarial activity against Dd2 strain (AID 2302;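 active means growth inhibition above 50% at the single 2 µM test dose, taken to imply half-maximal potency below 2 µM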;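 further: 0% = DMSO untreated growth and 100% = chloroquine plus artemisinin killed control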); conditions: P. falciparum Dd2 in RBCs, LDH growth readout, 72 h; at 2 µM; stronger effect = higher value
[2] = human hepatoma cell viability loss – ATP luminescence, cytotoxicity control for P. falciparum antimalarial project, primary screen (AID 2303;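 active means inhibition above 50%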;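 further: 0% = DMSO wells and 100% = digitonin-killed cells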); conditions: HepG2 viability, 24-48 h, at 10 µM, stronger effect = higher value
[3] = molecular target: L-lactate dehydrogenase (Plasmodium falciparum (isolate CDC / Honduras)) (UniProt Q27743); assay: PfLDH activity inhibition – cell lysate, 3D7 strain, counter-screen for P. falciparum growth inhibition project (AID 2304);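 further: 0% = vehicle and 100% = reference inhibitor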; conditions: P. falciparum 3D7 crude extract, LDH APAD/NBT absorbance; at 2 µM; stronger effect = higher value
Sequence of L-lactate dehydrogenase (Plasmodium falciparum (isolate CDC / Honduras)) (Q27743 whole entry, looked up): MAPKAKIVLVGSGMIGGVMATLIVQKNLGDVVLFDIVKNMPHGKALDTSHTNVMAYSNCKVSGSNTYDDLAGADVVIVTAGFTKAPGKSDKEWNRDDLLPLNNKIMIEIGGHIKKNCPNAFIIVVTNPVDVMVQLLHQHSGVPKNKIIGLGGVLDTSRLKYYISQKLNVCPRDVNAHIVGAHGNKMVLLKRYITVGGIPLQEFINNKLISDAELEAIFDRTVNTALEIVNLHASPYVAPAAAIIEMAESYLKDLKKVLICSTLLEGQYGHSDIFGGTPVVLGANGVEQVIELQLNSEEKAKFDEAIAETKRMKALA

[4] = inhibition of 3D7 malaria parasite growth – strain 3D7 (AID 2306);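 further: 0% = DMSO wells and 100% = chloroquine plus artemisinin control wells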; conditions: P. falciparum 3D7 erythrocytic growth, LDH absorbance, 72 h; at 2 µM; stronger effect = higher value
[5] = molecular target: Calcium-dependent protein kinase 1 (Plasmodium falciparum (isolate 3D7)) (UniProt P62344); assay: PfCDPK1 kinase inhibitors, biochemical, TCAMS library (AID 1159585; cut-off not given, nearly all actives have IC50 up to about 0.98 µM;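 further: inhibitors leave more ATP so luminescence rises with inhibition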); conditions: recombinant PfCDPK1, Kinase-Glo ATP depletion luminescence
Sequence of Calcium-dependent protein kinase 1 (Plasmodium falciparum (isolate 3D7)) (P62344 whole entry, looked up): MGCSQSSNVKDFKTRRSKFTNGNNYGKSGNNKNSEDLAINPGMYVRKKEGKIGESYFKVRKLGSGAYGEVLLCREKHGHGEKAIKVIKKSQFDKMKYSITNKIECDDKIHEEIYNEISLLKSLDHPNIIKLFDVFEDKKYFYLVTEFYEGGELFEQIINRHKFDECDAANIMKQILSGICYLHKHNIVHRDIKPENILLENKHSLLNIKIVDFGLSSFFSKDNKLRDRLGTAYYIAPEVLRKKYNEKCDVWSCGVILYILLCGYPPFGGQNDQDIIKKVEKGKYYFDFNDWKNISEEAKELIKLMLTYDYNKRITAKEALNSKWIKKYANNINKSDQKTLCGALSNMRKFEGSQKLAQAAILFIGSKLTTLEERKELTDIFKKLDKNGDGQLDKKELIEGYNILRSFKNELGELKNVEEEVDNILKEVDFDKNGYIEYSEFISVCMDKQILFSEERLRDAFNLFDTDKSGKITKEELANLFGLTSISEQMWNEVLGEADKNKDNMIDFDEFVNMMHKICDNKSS

[6] = molecular target: Plasmodium falciparum protein kinase 6 (PK6, PF3D7_1337100) (UniProt Q8IDW1); assay: PfPK6 kinase inhibitors, biochemical, TCAMS library (AID 1159586); conditions: recombinant PfPK6, Kinase-Glo ATP depletion luminescence
Sequence of Plasmodium falciparum protein kinase 6 (PK6, PF3D7_1337100) (Q8IDW1 1-305): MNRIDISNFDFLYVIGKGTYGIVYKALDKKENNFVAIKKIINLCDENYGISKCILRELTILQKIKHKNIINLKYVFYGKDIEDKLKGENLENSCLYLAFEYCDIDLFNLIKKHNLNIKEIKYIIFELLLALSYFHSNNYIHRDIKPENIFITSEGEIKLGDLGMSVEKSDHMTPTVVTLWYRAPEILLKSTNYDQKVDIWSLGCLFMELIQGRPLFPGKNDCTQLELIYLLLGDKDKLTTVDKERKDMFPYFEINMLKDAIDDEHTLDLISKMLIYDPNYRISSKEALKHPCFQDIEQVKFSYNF

[7] = molecular target: Protein kinase 7 (PK7), Plasmodium falciparum 3D7 (PF3D7_0213400) (UniProt Q7YTF7); assay: inhibition of Plasmodium PK7 catalytic activity – biochemical, TCAMS antimalarial set, Kinase-Glo luminescence (AID 1159587); conditions: recombinant PfPK7, Kinase-Glo ATP depletion luminescence
Sequence of Protein kinase 7 (PK7), Plasmodium falciparum 3D7 (PF3D7_0213400) (Q7YTF7 1-343): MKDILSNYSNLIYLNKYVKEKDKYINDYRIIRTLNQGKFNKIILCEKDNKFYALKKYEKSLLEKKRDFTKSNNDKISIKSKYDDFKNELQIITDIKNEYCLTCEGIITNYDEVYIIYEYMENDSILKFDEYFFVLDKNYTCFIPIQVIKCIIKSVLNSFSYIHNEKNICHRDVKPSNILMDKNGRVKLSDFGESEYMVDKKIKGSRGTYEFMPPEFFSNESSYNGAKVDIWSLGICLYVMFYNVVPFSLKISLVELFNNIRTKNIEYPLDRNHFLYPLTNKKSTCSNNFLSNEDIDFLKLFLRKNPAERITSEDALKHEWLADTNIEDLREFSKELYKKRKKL

[8] = molecular target: Calcium-dependent protein kinase 4 (Plasmodium falciparum (isolate 3D7)) (UniProt Q8IBS5); assay: PfCDPK4 kinase inhibitors, biochemical, TCAMS library (AID 1159588; cut-off not given, nearly all actives have IC50 up to about 0.91 µM); conditions: recombinant PfCDPK4, Kinase-Glo ATP depletion luminescence
Sequence of Calcium-dependent protein kinase 4 (Plasmodium falciparum (isolate 3D7)) (Q8IBS5 whole entry, looked up): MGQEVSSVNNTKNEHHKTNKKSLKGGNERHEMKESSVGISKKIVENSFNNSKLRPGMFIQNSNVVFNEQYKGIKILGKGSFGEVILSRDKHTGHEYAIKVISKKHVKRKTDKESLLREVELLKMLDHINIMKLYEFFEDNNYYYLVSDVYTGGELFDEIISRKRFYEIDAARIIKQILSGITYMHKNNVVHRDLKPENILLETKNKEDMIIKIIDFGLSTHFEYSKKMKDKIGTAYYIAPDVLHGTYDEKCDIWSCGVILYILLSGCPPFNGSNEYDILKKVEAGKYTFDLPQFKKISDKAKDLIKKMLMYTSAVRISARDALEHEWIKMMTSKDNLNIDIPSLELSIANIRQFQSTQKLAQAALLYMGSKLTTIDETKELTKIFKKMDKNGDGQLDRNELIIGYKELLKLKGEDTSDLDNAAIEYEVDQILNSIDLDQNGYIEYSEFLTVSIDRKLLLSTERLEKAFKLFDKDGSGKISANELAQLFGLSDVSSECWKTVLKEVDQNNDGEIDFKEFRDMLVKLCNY

COc1cccc(CN2CCC(CCOC(c3ccccc3)c3ccc(Cl)cc3)CC2)c1O (stereo unspecified)
active: growth inhibition [1] 100% | growth inhibition [4] 99%
inactive: inhibition [2] 22% | inhibition [3] -2% | outcome [5] | outcome [6] | outcome [7] | outcome [8]

O=C(/C=C/c1ccc(Cl)c(Cl)c1)N(Cc1ccccc1)C1CCC(CN2CCC(c3c[nH]c4ccccc34)CC2)CC1 (stereo unspecified)
active: growth inhibition [1] 59% | growth inhibition [4] 101%
inactive: inhibition [2] 37% | inhibition [3] -6% | outcome [5] | outcome [6] | outcome [7] | outcome [8]

O=C(NC1CCC(CN2CCC(c3c[nH]c4ccccc34)CC2)CC1)NC12CC3CC(CC(C3)C1)C2 (stereo unspecified)
active: growth inhibition [4] 96%
inactive: growth inhibition [1] 46% | inhibition [2] 37% | inhibition [3] 7% | outcome [5] | outcome [6] | outcome [7] | outcome [8]

COc1cccc(CN2CCC(CCOC(c3ccccc3)c3ccccc3)CC2)c1O
active: growth inhibition [1] 99% | growth inhibition [4] 97%
inactive: inhibition [2] 33% | inhibition [3] 3% | outcome [5] | outcome [6] | outcome [7] | outcome [8]

O=C(C=Cc1ccccc1Br)NC1CCC(CN2CCC(c3c[nH]c4ccccc34)CC2)CC1 (stereo unspecified)
32% (inactive) and 57% (active): growth inhibition [1]
active: growth inhibition [4] 101% and 102%
inactive: inhibition [2] 36% and 43% | inhibition [3] 4% | outcome [5] | outcome [6] | outcome [7] | outcome [8]

CNC(=O)c1ccc2[nH]cc(C3CCN(CC4CCN(C(=O)/C=C/c5ccc(Cl)c(Cl)c5)CC4)CC3)c2c1
active: growth inhibition [1] 88% | growth inhibition [4] 100%
inactive: inhibition [2] 3% | inhibition [3] 1% | outcome [5] | outcome [6] | outcome [7] | outcome [8]

Cc1[nH]c2cc(Cl)ccc2c1C1=CCN(CCCCC2(C)C(=O)Nc3ccccc32)CC1 (stereo unspecified)
inactive: inhibition [2] -3% | inhibition [3] 0% | outcome [5] | outcome [6] | outcome [7] | outcome [8]
active: growth inhibition [1] 90% | growth inhibition [4] 94%

COCCNCc1cccc(-c2ccc(CN(C(=O)NC3CCCCC3)C3CCN(Cc4ccccc4)CC3)cc2)c1
active: growth inhibition [4] 101%
inactive: growth inhibition [1] 31% | inhibition [2] 32% | inhibition [3] 6% | outcome [5] | outcome [6] | outcome [7] | outcome [8]

COc1ccc(CC(C)NCC(O)c2cccc(C(F)(F)F)c2)cc1 (stereo unspecified)
active: growth inhibition [1] 94% | growth inhibition [4] 98%
inactive: inhibition [2] -7% | inhibition [3] 3% | outcome [5] | outcome [6] | outcome [7] | outcome [8]

CN(c1cc(NC(=O)c2ccc(F)cc2)ccn1)C1CCN(Cc2cccc(F)c2)CC1
inactive: inhibition [2] 13% | inhibition [3] 5% | outcome [5] | outcome [6] | outcome [7] | outcome [8]
active: growth inhibition [1] 97% | growth inhibition [4] 100%

CC[C@H]1CN2CC[C@H]1C[C@H]2[C@H](O)c1cc(-c2ccccc2F)nc2ccc(OC)cc12
inactive: inhibition [2] 13% | inhibition [3] 1% | outcome [5] | outcome [6] | outcome [7] | outcome [8]
active: growth inhibition [1] 98% | growth inhibition [4] 99%

CC[C@H]1CN2CC[C@@H]1C[C@H]2[C@H](O)c1ccnc2ccc(OC)cc12
active: growth inhibition [1] 61% | growth inhibition [4] 100%
inactive: inhibition [2] -8% | inhibition [3] -4% | outcome [5] | outcome [6] | outcome [7] | outcome [8]

O=C(/C=C/c1cccc2ccccc12)NC1CCC(CN2CCC(c3c[nH]c4ccccc34)CC2)CC1 (stereo unspecified)
active: growth inhibition [1] 66% and 72% | growth inhibition [4] 101% and 100%
45% (inactive) and 53% (active): inhibition [2]
inactive: inhibition [3] 5% and -3% | outcome [5] | outcome [6] | outcome [7] | outcome [8]

O=C(/C=C/c1ccccc1Cl)NC1CCC(CN2[C@@H]3CC[C@H]2CC(c2c[nH]c4ccccc24)C3)CC1 (stereo partly specified)
inactive: inhibition [3] 3% | outcome [5] | outcome [6] | outcome [7] | outcome [8]
active: growth inhibition [1] 98% | inhibition [2] 56% | growth inhibition [4] 102%

COc1cc(C=CC(=O)N2CCC(CN3CCC(c4c[nH]c5ccccc45)CC3)CC2)cc(OC)c1
inactive: growth inhibition [1] 8% | inhibition [2] 19% | inhibition [3] 4% | outcome [5] | outcome [6] | outcome [7] | outcome [8]
active: growth inhibition [4] 95%

O=C(C=C1c2ccccc2-c2ccccc21)NC1CCC(CN2CCC(c3c[nH]c4ccccc34)CC2)CC1 (stereo unspecified)
inactive: inhibition [3] 4% and 1% | outcome [5] | outcome [6] | outcome [7] | outcome [8]
active: growth inhibition [1] 64% and 67% | growth inhibition [4] 102% and 99%
21% (inactive) and 54% (active): inhibition [2]

OC(CNCc1ccccc1OC(F)F)c1cccc(C(F)(F)F)c1 (stereo unspecified)
inactive: inhibition [2] 2% | inhibition [3] -2% | outcome [5] | outcome [6] | outcome [7] | outcome [8]
active: growth inhibition [1] 52% | growth inhibition [4] 97%

CC(=O)C1(c2ccccc2)CCN(CCC2(c3ccc(Cl)c(Cl)c3)CN(C(=O)Nc3cccc(C(F)(F)F)c3)CCO2)CC1 (stereo unspecified)
inactive: inhibition [2] 24% | inhibition [3] 8% | outcome [5] | outcome [6] | outcome [7] | outcome [8]
active: growth inhibition [1] 66% | growth inhibition [4] 95%

COC(=O)c1ccc(CC(C)NCC(O)c2ccc(F)c(Cl)c2)cc1 (stereo unspecified)
active: growth inhibition [1] 78% | growth inhibition [4] 98%
inactive: inhibition [2] -4% | inhibition [3] -7% | outcome [5] | outcome [6] | outcome [7] | outcome [8]

CC(Cc1ccc(OCCCCOc2ccccc2)cc1)NCCCc1nc2ccccc2[nH]1 (stereo unspecified)
inactive: inhibition [3] 3% | outcome [5] | outcome [6] | outcome [7] | outcome [8]
active: growth inhibition [1] 67% | inhibition [2] 99% | growth inhibition [4] 97%

CCC1(C)CC(CCNCc2ccccc2O)(c2ccc(C)cc2)CCO1 (stereo unspecified)
inactive: inhibition [2] 9% | inhibition [3] -7% | outcome [5] | outcome [6] | outcome [7] | outcome [8]
active: growth inhibition [1] 66% | growth inhibition [4] 97%

Cc1ccc(/C=C/C(=O)NC2CCC(CN3CCC(c4c[nH]c5ccccc45)CC3)CC2)cc1C (stereo unspecified)
inactive: inhibition [2] 23% and 38% | inhibition [3] 8% and 4% | outcome [5] | outcome [6] | outcome [7] | outcome [8]
active: growth inhibition [1] 71% and 91% | growth inhibition [4] 100% and 101%

C[C@H](Cc1ccc(OCCCCCCOc2ccccc2)cc1)NC[C@H](O)c1cccc(Cl)c1
inactive: inhibition [2] 21% | inhibition [3] 7% | outcome [5] | outcome [6] | outcome [7] | outcome [8]
active: growth inhibition [1] 99% | growth inhibition [4] 93%

Cc1[nH]c2cc(Cl)ccc2c1C1=CCN(CCCCC2(C)C(=O)Nc3c(F)cccc32)CC1 (stereo unspecified)
inactive: inhibition [2] 14% | inhibition [3] 3% | outcome [5] | outcome [6] | outcome [7] | outcome [8]
active: growth inhibition [1] 74% | growth inhibition [4] 90%

CCN(CC)CCN1C(=O)C(O)(c2ccccc2Cl)c2c1cc(C(N)=O)cc2C(F)(F)F (stereo unspecified)
active: growth inhibition [1] 86% | growth inhibition [4] 101%
inactive: inhibition [2] 16% | inhibition [3] -4% | outcome [5] | outcome [6] | outcome [7] | outcome [8]

O=C(Cc1cc(=O)oc2cc(O)ccc12)N1CCC(CN2CCC(c3c[nH]c4ccccc34)CC2)CC1
inactive: growth inhibition [1] -11% | inhibition [2] 1% | inhibition [3] 3% | outcome [5] | outcome [6] | outcome [7] | outcome [8]
active: growth inhibition [4] 94%

CC[C@H]1CN2CC[C@H]1C[C@@H]2[C@H](O)c1ccnc2ccc(O)cc12
active: growth inhibition [4] 94%
inactive: growth inhibition [1] -4% | inhibition [2] -3% | inhibition [3] -2% | outcome [5] | outcome [6] | outcome [7] | outcome [8]

CC[C@H]1CN2CC[C@@H]1C[C@H]2[C@H](O)c1cc(N2CCSCC2)nc2ccc(OC)cc12
inactive: inhibition [2] 2% | inhibition [3] 1% | outcome [5] | outcome [6] | outcome [7] | outcome [8]
active: growth inhibition [1] 98% | growth inhibition [4] 99%

COc1cccc(C(=O)C2CC2CN2CC=C(c3c[nH]c4ccc(OC)nc34)CC2)c1 (stereo unspecified)
inactive: inhibition [2] 8% | inhibition [3] -2% | outcome [5] | outcome [6] | outcome [7] | outcome [8]
active: growth inhibition [1] 89% | growth inhibition [4] 94%

O=[N+]([O-])c1ccc(Oc2c(Cl)cc(S(=O)(=O)NC3CCC(CN4CCC(c5c[nH]c6ccccc56)CC4)CC3)cc2Cl)c(Cl)c1 (stereo unspecified)
inactive: inhibition [2] 30% | inhibition [3] -4% | outcome [5] | outcome [6] | outcome [7] | outcome [8]
active: growth inhibition [1] 64% | growth inhibition [4] 100%

CNCCN(C)C(=O)Oc1c(Br)c(C)nc(C)c1-c1ccc(Oc2ccc(OC(F)(F)F)cc2)cc1
active: growth inhibition [1] 98% | growth inhibition [4] 98%
inactive: inhibition [2] 19% | inhibition [3] 2% | outcome [5] | outcome [6] | outcome [7] | outcome [8]

COc1ccc(CN2CCN(CCOC(c3ccccc3)c3ccccc3)CC2)c(O)c1
inactive: inhibition [2] 19% | inhibition [3] 0% | outcome [5] | outcome [6] | outcome [7] | outcome [8]
active: growth inhibition [1] 84% | growth inhibition [4] 96%

CN(C)CCC(=O)c1ccccc1
inactive: growth inhibition [1] 5% | inhibition [2] 11% | inhibition [3] -6% | outcome [5] | outcome [6] | outcome [7] | outcome [8]
active: growth inhibition [4] 100%

CN(Cc1ccccc1)C1CCN(CCc2c[nH]c3ccc(F)cc23)CC1
inactive: inhibition [2] 28% | inhibition [3] 5% | outcome [5] | outcome [6] | outcome [7] | outcome [8]
active: growth inhibition [1] 91% | growth inhibition [4] 100%

CN(c1cc(NC(=O)c2ccc(F)cc2)ccn1)C1CCN(Cc2cccc(O)c2)CC1
active: growth inhibition [1] 82% | growth inhibition [4] 100%
inactive: inhibition [2] 3% | inhibition [3] 2% | outcome [5] | outcome [6] | outcome [7] | outcome [8]

O=C(NC1CCN(CCc2c[nH]c3ccc(F)cc23)CC1)c1ncc(-c2ccccc2)[nH]1
active: growth inhibition [1] 69% | growth inhibition [4] 102%
inactive: inhibition [2] -3% | inhibition [3] -1% | outcome [5] | outcome [6] | outcome [7] | outcome [8]

C#CCN1CCC2=C(C1)c1c(O)cc(C(C)CCCc3ccc(F)cc3)cc1OC2(C)C (stereo unspecified)
inactive: inhibition [2] 1% | inhibition [3] 5% | outcome [5] | outcome [6] | outcome [7] | outcome [8]
active: growth inhibition [1] 90% | growth inhibition [4] 98%
